Screens deposited in PubChem BioAssay by several laboratories.
Gli-Sufu block: antagonists of Gli-Sufu signaling; Sufu-KO-LIGHT fibroblasts, Gli luciferase reporter luminescence; inhibition, % at 5 µM; hit rate 0.74% among 340,000;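 active = inhibition above about 55%, limit read from the data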;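 note: 0% = DMSO-treated cells and 100% = wells with medium but no cells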
TRPM1 prom inh: inhibitors of MITF-driven TRPM1 promoter in melanoma cells; hit rate 0.83% among 330,000; inhibition, % at 12.5 µM; SK-MEL-5 TRPM1 promoter luciferase, 24 h;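 active = mean inhibition across replicates of 60% or more, whatever share of single replicates reaches that level; inconclusive = some that reach 60%, reason not given; inactive = mean inhibition across replicates below 60%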
697 NFkB inh: inhibitors of the PMA/ionomycin-induced NF-kB reporter in 697 B cells | AID 435022 | hit rate 0.33% among 330,000 | 697 B-cell NF-kB luciferase reporter, 16 h | inhibition, % at 4 µM; in the data active = inhibition above about 35%
EBV LMP1 NFkB: inhibitors of Epstein-Barr LMP1-induced NF-kappaB reporter; LMP1-induced NF-kappaB luciferase reporter cells, luminescence; inhibition, % at 12.5 µM; hit rate 0.69% among 350,000; AID 504558; in the data active = inhibition above about 41%; inconclusive = no clear call, values can overlap the other calls;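 note: 0% = neutral control wells and 100% = reference inhibitor control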
Shn3 inh set2: reduces Shn3 3'UTR luciferase signal in osteoblasts; Clone20 osteoblast Shn3 3'UTR firefly luciferase, 24 h; inhibition, % at 12.5 µM; hit rate 0.52% among 360,000; AID 588674;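 active = mean inhibition of at least 75% with every replicate also reaching 75%; inconclusive = mean inhibition at least 75% but some replicate below; inactive = mean inhibition below 75%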;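 note: 0% = median of neutral control wells and 100% = pilot-screen positive control compound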
Jurkat NFkB inh: inhibitors of the PMA/ionomycin-induced NF-kB reporter in Jurkat cells; inhibition, % at 4 µM; AID 435003; hit rate 0.53% among 330,000; PMA/ionomycin-induced NF-kB luciferase reporter, luminescence; in the data active = inhibition above about 50%
Starred values were filed as active, the others as inactive. This is a sample that favours compounds with a hit; in the whole collection about 2.3% have one here.

N=c1c(S(=O)(=O)c2ccccc2)cc2c(=O)n3ccccc3nc2n1Cc1ccco1 was read as Gli-Sufu block 1.9, TRPM1 prom inh 2.4, 697 NFkB inh 4.9, EBV LMP1 NFkB -11.1, Shn3 inh set2 5.8 and Jurkat NFkB inh -6.1.
Screening c1ccc(CNc2nc(Oc3ccncc3)c3sccc3n2)cc1 returned Shn3 inh set2 -1.5.
Screening C=C1C(=O)O[C@@H]2[C@H]3O[C@]3(C)CC/C=C(\C)CC[C@@H]12 returned Gli-Sufu block -0.1, TRPM1 prom inh 32.5, 697 NFkB inh 12.1, EBV LMP1 NFkB 34.7, Shn3 inh set2 -21.5 and Jurkat NFkB inh 19.0.
CN=c1scc(C)n1/N=C/c1ccc(O)cc1 was read as Gli-Sufu block 7.3, TRPM1 prom inh -44.1, 697 NFkB inh -129.3, EBV LMP1 NFkB -5.9, Shn3 inh set2 -47.5 and Jurkat NFkB inh -100.8.
COc1ccc2cc1Oc1ccc(cc1)C[C@H]1c3c(cc4c(c3Oc3cc5c(cc3OC)CCN(C)[C@@H]5C2)OCO4)CCN1C was read as Gli-Sufu block -13.9, TRPM1 prom inh 62.7*, 697 NFkB inh -23.3, EBV LMP1 NFkB -89.4, Shn3 inh set2 -30.0 and Jurkat NFkB inh 22.5.
CC(OC(=O)CCCN1C(=O)c2ccccc2C1=O)C(=O)Nc1ncc(Cl)cc1Cl (configuration not stated) was read as Gli-Sufu block -5.6, TRPM1 prom inh 5.1, 697 NFkB inh 0.8, EBV LMP1 NFkB -1.7, Shn3 inh set2 6.6 and Jurkat NFkB inh -9.7.
CCN(CC(=O)Nc1ccc2c(c1)OCCO2)C(=O)c1ccc([N+](=O)[O-])s1 was read as Gli-Sufu block -13.4, TRPM1 prom inh 70.7*, 697 NFkB inh 24.1, EBV LMP1 NFkB -2.4, Shn3 inh set2 -3.2 and Jurkat NFkB inh -2.4.
O=C1C(Cl)=C(N2CCC(C(=O)O)CC2)C(=O)c2ccccc21 was read as Gli-Sufu block 3.0, TRPM1 prom inh 44.6, 697 NFkB inh 24.8, EBV LMP1 NFkB -5.6, Shn3 inh set2 -8.2 and Jurkat NFkB inh 5.4.
For Cc1c([N+](=O)[O-])cc(S(=O)(=O)Nc2ccncc2)cc1[N+](=O)[O-] the results were Gli-Sufu block -0.9, TRPM1 prom inh -6.3, 697 NFkB inh 16.0, EBV LMP1 NFkB -3.1, Shn3 inh set2 -15.0 and Jurkat NFkB inh 5.9.
For O=C(c1ccccc1Br)N1CCN(Cc2ccc3c(c2)OCO3)CC1 the results were Gli-Sufu block -12.4, TRPM1 prom inh 9.6, 697 NFkB inh -3.8, EBV LMP1 NFkB 42.7*, Shn3 inh set2 8.5 and Jurkat NFkB inh -2.5.
Screening O=C(OCc1ccc(Br)cc1)c1cc([N+](=O)[O-])ccc1N1CCOCC1 returned EBV LMP1 NFkB 15.6 and Shn3 inh set2 -30.5.
`CCOC(=O)C1CCN(S(=O)(=O)Cc2ccccc2)C1=O` (configuration not stated) gave Gli-Sufu block -16.1, TRPM1 prom inh -0.6, 697 NFkB inh 27.1, EBV LMP1 NFkB 42.8*, Shn3 inh set2 -3.2 and Jurkat NFkB inh -9.3.
`Oc1ccc(Cl)cc1C1=NNC(c2ccc(Cl)cc2)C1` (configuration not stated) gave Gli-Sufu block -44.7, TRPM1 prom inh -3.8, 697 NFkB inh -60.2, EBV LMP1 NFkB -8.4, Shn3 inh set2 -40.8 and Jurkat NFkB inh -19.0.
Oc1[nH]c2ccccc2c1N=NC(=S)N1CCOCC1 was read as Gli-Sufu block 63.1*, TRPM1 prom inh 92.5*, 697 NFkB inh -26.1, EBV LMP1 NFkB 4.5 and Jurkat NFkB inh -0.4.
`COc1cccc(CN(C)C(=O)c2cccc(S(=O)(=O)N3CCN(c4ccccc4)CC3)c2)c1` gave EBV LMP1 NFkB -7.8 and Shn3 inh set2 85.4*.
For CC(C)CCn1c(Sc2nc3ccccc3o2)nc2c1c(=O)[nH]c(=O)n2C the results were Gli-Sufu block 22.5, TRPM1 prom inh -54.8, 697 NFkB inh -50.4, EBV LMP1 NFkB 57.4*, Shn3 inh set2 -59.7 and Jurkat NFkB inh -18.6.
CC(=O)N1CCCC(C)(C(=O)Nc2ccc3oc(C)nc3c2)C1 (configuration not stated) was read as Shn3 inh set2 2.0.
Screening Cc1nnc(NC(=O)c2ccc(N3CCCC3=O)cc2)s1 returned Gli-Sufu block -36.8, TRPM1 prom inh -87.2, 697 NFkB inh -31.0, EBV LMP1 NFkB -23.4, Shn3 inh set2 -50.1 and Jurkat NFkB inh -37.4.
COc1cccc(CC(=O)NNC(=O)c2ccc3c(c2)OCO3)c1 was read as Gli-Sufu block 3.5, TRPM1 prom inh -2.2, 697 NFkB inh -5.8, EBV LMP1 NFkB 45.3*, Shn3 inh set2 10.1 and Jurkat NFkB inh 1.6.
Screening CCOC(=O)C1(Cc2cccc(OC)c2)CCCN(Cc2cnn(C)c2)C1 (configuration not stated) returned TRPM1 prom inh -0.3, 697 NFkB inh -4.0, EBV LMP1 NFkB 1.4, Shn3 inh set2 9.5 and Jurkat NFkB inh -0.1.
For O=S(=O)(c1ccc(F)cc1)c1snnc1-c1ccccc1 the results were Gli-Sufu block 2.6, TRPM1 prom inh 66.0*, EBV LMP1 NFkB -3.8 and Shn3 inh set2 57.1.
For CCOC(=O)Cn1ccc(NC(=O)COc2ccc(F)cc2)n1 the results were Gli-Sufu block -3.8, TRPM1 prom inh 1.0, 697 NFkB inh -6.0, EBV LMP1 NFkB 5.3, Shn3 inh set2 -7.2 and Jurkat NFkB inh -6.4.
Oc1c(C(c2ccccc2Cl)N2CCCC2)ccc2cccnc12 (configuration not stated) was read as Gli-Sufu block 73.8*, TRPM1 prom inh 74.8*, 697 NFkB inh -6.7, EBV LMP1 NFkB 38.6, Shn3 inh set2 86.6* and Jurkat NFkB inh 11.2.
For COc1ccc(C(=O)NCCN2CCOCC2)cc1[N+](=O)[O-] the results were Gli-Sufu block 4.2, TRPM1 prom inh 6.8, 697 NFkB inh 12.4, EBV LMP1 NFkB 80.3*, Shn3 inh set2 19.6 and Jurkat NFkB inh 3.4.
For O=C(OCn1ncc(Cl)c(Cl)c1=O)c1cccc(C(F)(F)F)c1 the results were Gli-Sufu block 5.5, TRPM1 prom inh 93.6*, 697 NFkB inh -4.6, EBV LMP1 NFkB 0.1, Shn3 inh set2 96.8* and Jurkat NFkB inh 4.7.
CC(C)(C)NC(=O)NC(=O)COC(=O)c1nc(-c2ccccc2)n(-c2cccc(C(F)(F)F)c2)n1 was read as Gli-Sufu block -15.3, TRPM1 prom inh 4.4, 697 NFkB inh 8.5, EBV LMP1 NFkB 2.3, Shn3 inh set2 -5.1 and Jurkat NFkB inh 5.1.
